Compounds without any hit were thinned out: in the full panel of roughly 83,000, 20% have a hit.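 Single-concentration screen, 48 h exposure, 96-well plates. Endpoint: percent growth. Below 10 = active.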 Values without a mark were called inactive. Activity calls are given as the source filed them. *1 amine or outer side, *2 acyl side, *3 side chain or, on linkers, in order; H or OH if unused. Where a SMILES comes first, the peptide text is derived from it. Bridges are numbered along the chain shown (N, C = ends). Roman numbers before positions name the chains, in order. [ ]: non-standard residue; d: D form. The star is where a group is joined. Actinocin(1to9) = Cc1c2oc3c(C)ccc(C(=O)[*:2])c3nc-2c(C(=O)[*:1])c(N)c1=O; X5 = CCC(=O)CC1CC(C)CC(C(=O)[*:2])N1[*:1]; NMeV = CN[CH](C(=O)O)C(C)C; X4 = CCCCCCCCC(C)C(=O)*; Aib = CC(C)(N)C(=O)O; X6 = CC(CN(C)CCO)N*; Sar = CNCC(=O)O
Columns and labels:
Experiment in all cases: NCI-60 one-dose screen, 48 h (100 = growth as untreated, 0 = no growth, -100 = all killed)
Settings in all cases: 10 µM unless noted
[1] = test system: SK-MEL-2 melanoma
[2] = test system: EKVX NSCLC
[3] = test system: SN12C renal
[4] = test system: UO-31 renal
[5] = test system: TK-10 renal
[6] = test system: ACHN renal
[7] = test system: CAKI-1 renal
[8] = test system: A498 renal
[9] = test system: MOLT-4 leukemia
[10] = test system: CCRF-CEM leukemia

Compound: C(=N\Nc1ccc2ccccc2n1)/c1ccccn1
- growth [1]: 39.5%
- growth [2]: 20.7%
- growth [3]: 17.7%
- growth [4]: -29.8% (active)
- growth [5]: 48%
- growth [6]: 7.28% (active)
- growth [7]: 2.92% (active)
- growth [8]: 26.7%
- growth [9]: 6.6% (active)

Compound: CCc1cnc2ccccc2c1/C=C/c1ccc(N(C)C)cc1
- growth [1]: 30.3%
- growth [2]: 62.4%
- growth [3]: 52.3%
- growth [4]: 44.6%
- growth [5]: 57.1%
- growth [6]: 60.3%
- growth [7]: 51.6%
- growth [8]: 34%
- growth [10]: 32.9%
- growth [9]: 33.9%

Compound: C/C=C/c1cc2c(c(=O)o1)C(=O)[C@@H](O)[C@H](C)O2
- growth [1]: 72.9%
- growth [2]: 95%
- growth [3]: 97.6%
- growth [4]: 0.0978% (active)
- growth [5]: 5.77% (active)
- growth [6]: 26.3%
- growth [7]: 43.3%
- growth [8]: 125%
- growth [10]: -17.5% (active)
- growth [9]: 43.6%

Compound: CC(CSc1n[nH]c(=S)s1)c1ccccc1 (stereo not drawn)
- growth [1]: 130%
- growth [2]: 107%
- growth [3]: 101%
- growth [4]: 77.4%
- growth [5]: 116%
- growth [6]: 116%
- growth [7]: 98.5%
- growth [8]: 108%
- growth [9]: 91.2%

Compound: CCOC(=O)C1=NN(c2ccccc2)C(=O)/C1=C\N1C(=O)/C(=C/c2cccc(O)c2)SC1=S
- growth [1]: 99.6%
- growth [2]: 107%
- growth [3]: 82.3%
- growth [4]: 76%
- growth [5]: 117%
- growth [6]: 99.5%
- growth [7]: 100%
- growth [8]: 94.5%
- growth [9]: 95.7%

Compound: N#CCc1cccc2ccccc12
- growth [1]: 95.1%
- growth [2]: 101%
- growth [3]: 110%
- growth [4]: 92%
- growth [5]: 98.3%
- growth [6]: 103%
- growth [7]: 103%
- growth [8]: 109%
- growth [9]: 92%

Compound: CCOc1ccc(C(C[N+](=O)[O-])Sc2ccccc2N)cc1 (stereo not drawn)
- growth [1]: 98.7%
- growth [2]: 66.9%
- growth [3]: 65%
- growth [4]: -62.9% (active)
- growth [5]: 106%
- growth [6]: 55.4%
- growth [7]: 64.6%
- growth [8]: 109%
- growth [10]: 30.3%
- growth [9]: 4.52% (active)

Compound: NC(CS/C(Cl)=C/Cl)C(=O)O (stereo not drawn)
- growth [1]: 53.7%
- growth [2]: 81.4%
- growth [3]: 87%
- growth [4]: 82.6%
- growth [5]: 117%
- growth [6]: 95.2%
- growth [7]: 89.6%
- growth [8]: -60% (active)
- growth [10]: 66.5%
- growth [9]: 97.1%

Compound: O=C1C(=O)c2cccnc2-c2ncccc21
- growth [1]: -11.1% (active)
- growth [2]: -49.7% (active)
- growth [3]: -14.3% (active)
- growth [4]: -71.3% (active)
- growth [5]: -24% (active)
- growth [6]: -69.4% (active)
- growth [7]: -29.4% (active)
- growth [8]: -39.4% (active)
- growth [9]: -45.1% (active)

Compound: O=C(O)c1cccc2cccc(-c3c4ccc(=O)c(O)c-4oc4c(O)c(O)ccc34)c12
- growth [1]: 96.8%
- growth [2]: 83.7%
- growth [3]: 91%
- growth [4]: 66.6%
- growth [5]: 110%
- growth [6]: 92.3%
- growth [7]: 90.2%
- growth [8]: 104%
- growth [10]: 94.7%
- growth [9]: 82.2%

Compound: Cc1ccccc1NC(=O)Cc1csc2[n+]1C(=O)/C(=C/c1ccc([N+](=O)[O-])cc1)S2
- growth [1]: 108%
- growth [2]: 92.8%
- growth [3]: 99.6%
- growth [4]: 71.8%
- growth [5]: 117%
- growth [6]: 90.4%
- growth [7]: 93.4%
- growth [8]: 75%
- growth [10]: 99.1%
- growth [9]: 88.2%

Compound: CCOc1cc(F)c([N+](=O)[O-])cc1[N+](=O)[O-]
- growth [1]: 50.4%
- growth [2]: 101%
- growth [3]: 90.5%
- growth [4]: 45.4%
- growth [5]: 12.5%
- growth [6]: 12.7%
- growth [7]: 18.8%
- growth [8]: 101%
- growth [10]: 9.98% (active)
- growth [9]: 9.18% (active)

Compound: CC(C)N=C(N)/N=C(\N)Nc1ccc2ccc3ccccc3c2c1
- growth [1]: -81.8% (active)
- growth [2]: -91.2% (active)
- growth [3]: -84.6% (active)
- growth [4]: -58.4% (active)
- growth [5]: -89.6% (active)
- growth [6]: -89.2% (active)
- growth [7]: -81.1% (active)
- growth [8]: -73.7% (active)
- growth [10]: 12.3%
- growth [9]: -3.58% (active)

Compound: O=C1C=CC(=O)c2c(O)c(CO)c(CO)c(O)c21
- growth [1]: 119%
- growth [2]: 105%
- growth [3]: 101%
- growth [4]: 75.5%
- growth [5]: 107%
- growth [6]: 95.3%
- growth [7]: 93.4%
- growth [8]: 120%
- growth [9]: 86.6%

Compound: CC(C)Nc1ccc(Nc2ccc(NC(C)C)cc2)cc1
- growth [1]: 69.9%
- growth [2]: 31.3%
- growth [3]: 30.7%
- growth [4]: 87%
- growth [5]: 62.6%
- growth [6]: 70.4%
- growth [7]: 94.4%
- growth [8]: 84.1%
- growth [9]: 30.1%

Compound: O/N=C1\c2ccccc2-c2ccc(F)cc21
- growth [1]: 97.5%
- growth [2]: 90.4%
- growth [3]: 94.4%
- growth [4]: 47.7%
- growth [5]: 84.8%
- growth [6]: 87.1%
- growth [7]: 94.1%
- growth [8]: 132%
- growth [10]: 86.5%
- growth [9]: 71.6%

Compound: O=C(CCl)N(c1ccccc1)c1ccccc1
- growth [1]: 97.7%
- growth [2]: 111%
- growth [3]: 99.6%
- growth [4]: 86.7%
- growth [5]: 105%
- growth [6]: 109%
- growth [7]: 105%
- growth [8]: 105%
- growth [10]: 92.7%
- growth [9]: 102%

Compound: Fc1ccc(NCCS)cc1
- growth [1]: 102%
- growth [2]: 101%
- growth [3]: 97.9%
- growth [4]: 84.7%
- growth [5]: 106%
- growth [6]: 105%
- growth [7]: 110%
- growth [8]: 101%
- growth [10]: 96.6%
- growth [9]: 95.3%

Compound: CCC(C)C(N)C(=O)NC(CC(N)=O)C(=O)NC(CC(C)C)C(=O)NC(CCCCN)C(=O)NC(C)C(=O)NC(CC(C)C)C(=O)NC(C)C(=O)NC(C)C(=O)NC(CC(C)C)C(=O)NC(C)C(=O)NC(CCCCN)C(=O)NC(CCCCN)C(=O)NC(C(=O)NC(CC(C)C)C(N)=O)C(C)CC (stereo not drawn)
- growth [1]: 115%
- growth [2]: 91.2%
- growth [3]: 89.5%
- growth [4]: 97.4%
- growth [5]: 106%
- growth [6]: 87.3%
- growth [7]: 85.3%
- growth [9]: 94%

Compound: O=C(Nc1cccc(C(F)(F)F)c1)Oc1ccc(Cl)c2cccnc12
- growth [1]: 9.44% (active)
- growth [2]: -2.85% (active)
- growth [3]: 33.1%
- growth [4]: -17.3% (active)
- growth [5]: 72.2%
- growth [6]: -2.14% (active)
- growth [8]: 78.5%
- growth [10]: -15.3% (active)
- growth [9]: -1.74% (active)

Compound: CCCCCCCCCCCC[N+]1(CCCCCCCCCCCC)CCCC(C)C1 (stereo not drawn)
- growth [1]: -96.5% (active)
- growth [2]: -51.7% (active)
- growth [3]: -72.4% (active)
- growth [4]: -100% (active)
- growth [5]: -79.3% (active)
- growth [6]: -78.5% (active)
- growth [10]: -56.7% (active)
- growth [9]: -62.6% (active)

Compound: CN1CCC(c2ccccc2)(c2ccccc2)C(=O)C1
- growth [1]: 122%
- growth [2]: 47.3%
- growth [3]: 101%
- growth [4]: 68.9%
- growth [5]: 76.4%
- growth [6]: 102%
- growth [7]: 71.2%
- growth [10]: 29.1%
- growth [9]: 92.7%

Compound: CCC(C)C1NC(=O)C(NC(=O)c2c3nc4c(C(=O)NC5C(=O)NC(C(C)CC)C(=O)N6CCCC6C(=O)N(C)CC(=O)N(C)C(C(C)C)C(=O)OC5C)ccc(C)c4oc-3c(C)c(=O)c2N)C(C)OC(=O)C(C(C)C)N(C)C(=O)CN(C)C(=O)C2CCCN2C1=O (stereo not drawn) (I: TIP[Sar][NMeV] / II: TIP[Sar][NMeV]; ester I:1-I:C, II:1-II:C; linker I:N-II:N via Actinocin(1to9); configuration not given here)
- growth [1]: -43.2% (active)
- growth [2]: 8.25% (active)
- growth [3]: 15.4%
- growth [4]: -15.6% (active)
- growth [5]: 3.49% (active)
- growth [6]: -4.88% (active)
- growth [7]: -13.1% (active)
- growth [9]: -0.501% (active)

Compound: CCOC(=O)C1(C)CCCC1N (stereo not drawn)
- growth [1]: 113%
- growth [2]: 108%
- growth [3]: 101%
- growth [4]: 83.7%
- growth [5]: 98.7%
- growth [6]: 106%
- growth [7]: 87.6%
- growth [8]: 106%
- growth [9]: 103%

Compound: NCCCN(CCCN)CCCNCc1c2ccccc2c(CNCCCN(CCCN)CCCN)c2ccccc12
- growth [1]: 100%
- growth [2]: 89.4%
- growth [3]: 110%
- growth [4]: 72.4%
- growth [5]: 97.5%
- growth [6]: 100%
- growth [8]: 95.4%
- growth [10]: 102%
- growth [9]: 98.8%

Compound: C[C@@]1(CO)[C@H](O)CC[C@@]2(C)[C@H]1CC[C@H]1C[C@@H]3C[C@@]12CC[C@@]3(O)COC(=O)CN
- growth [1]: 102%
- growth [2]: 74.2%
- growth [3]: 61.6%
- growth [4]: 22.7%
- growth [5]: 85.3%
- growth [6]: 14.6%
- growth [7]: 17%
- growth [10]: 32.8%
- growth [9]: 28.2%

Compound: CCCCCCCCC(C)C(=O)N1CCCC1C(=O)N1C(CC(=O)CC)CC(C)CC1C(=O)NC(C)C(=O)NC(C)(C)C(=O)NC(C)(C)C(=O)NC(C(=O)NC(C)C(=O)NC(C)(C)C(=O)NC(C)(C)C(=O)NC(C)CN(C)CCO)C(C)CC (stereo not drawn) (X4-P[X5]A[Aib][Aib]IA[Aib][Aib]-X6; configuration not given here)
- growth [1]: -34% (active)
- growth [2]: -25.3% (active)
- growth [3]: -78.5% (active)
- growth [4]: -48.1% (active)
- growth [5]: -50.5% (active)
- growth [6]: -54.5% (active)
- growth [7]: 7.86% (active)
- growth [9]: -40.9% (active)

Compound: Cc1cccc2c(N)c3ccccc3nc12
- growth [1]: -28.5% (active)
- growth [2]: 1.94% (active)
- growth [3]: -9.63% (active)
- growth [4]: -53.9% (active)
- growth [5]: -5.29% (active)
- growth [6]: -18.6% (active)
- growth [7]: -21.9% (active)
- growth [10]: 6.63% (active)
- growth [9]: 2.71% (active)

Compound: Oc1ccc(Cl)cc1C(c1cc(Cl)ccc1O)C(Cl)(Cl)Cl
- growth [1]: 49.2%
- growth [2]: 13.7%
- growth [3]: -4.47% (active)
- growth [4]: 40.8%
- growth [5]: 77.5%
- growth [7]: 36.8%
- growth [8]: 23.4%
- growth [10]: 19.1%
- growth [9]: 2.12% (active)
